# SRC2 inh – human SRC2 (NCOA2) inhibition; inhibition, % at 9 µM; AID 651957; HEK293 GAL4-SRC2 luciferase reporter, luminescence; 0.17% of 370,000 active;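 active = inhibition above the mean inhibition of all tested compounds plus 3 SD, set per campaign, cut at about 52% in these data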;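 also: 0% = DMSO treated cells and 100% = cells given Gossypol at 36 µM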
# Gli-Sufu antag – Gli-Sufu pathway antagonism. Sufu-KO-LIGHT fibroblasts, Gli luciferase reporter luminescence. inhibition, % at 5 µM. 0.74% of 340,000 active. AID 588413;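 active = inhibition above about 55%, limit read from the data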;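 also: 0% = DMSO-treated cells and 100% = wells with medium but no cells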
# NCOA1 inh – inhibitors of human steroid receptor coactivator 1 (SRC1) | inhibition, % at 3.6 µM | 0.12% of 360,000 active | AID 588354 | HEK293 GAL4-SRC1 luciferase reporter, luminescence;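 active = inhibition above the campaign mean plus 3 SD, with each screening campaign given its own cutoff, cut at about 60% in these data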;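 also: 0% = DMSO treated cells and 100% = gossypol at 36 µM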
# NCOA3 inh – inhibits human SRC3 coactivator; 0.17% of 360,000 active; Q9Y6Q9; inhibition, % at 3.6 µM; HEK293 GAL4-SRC3 luciferase reporter, luminescence;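 active = inhibition above a per-campaign cutoff, the mean of all compounds plus 3 SD, cut at about 60% in these data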;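 also: 0% = DMSO-treated cells and 100% = gossypol-treated cells at 36 µM; higher means less SRC3-driven luciferase light from the GAL4 reporter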
# NR5A2 inv ag – suppresses constitutive activity of human LRH-1. AID 602396. O00482. HEK293T StAR-luciferase reporter, LRH-1 transfected, 24 h. 0.13% of 360,000 active. inhibition, % at 3.6 µM;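 active = inhibition above the mean inhibition of all tested compounds plus 3 SD, cut at about 73% in these data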;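 also: 0% = DMSO wells and 100% = reporter-only cells lacking LRH-1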
# Target sequence (O00482 whole entry, looked up): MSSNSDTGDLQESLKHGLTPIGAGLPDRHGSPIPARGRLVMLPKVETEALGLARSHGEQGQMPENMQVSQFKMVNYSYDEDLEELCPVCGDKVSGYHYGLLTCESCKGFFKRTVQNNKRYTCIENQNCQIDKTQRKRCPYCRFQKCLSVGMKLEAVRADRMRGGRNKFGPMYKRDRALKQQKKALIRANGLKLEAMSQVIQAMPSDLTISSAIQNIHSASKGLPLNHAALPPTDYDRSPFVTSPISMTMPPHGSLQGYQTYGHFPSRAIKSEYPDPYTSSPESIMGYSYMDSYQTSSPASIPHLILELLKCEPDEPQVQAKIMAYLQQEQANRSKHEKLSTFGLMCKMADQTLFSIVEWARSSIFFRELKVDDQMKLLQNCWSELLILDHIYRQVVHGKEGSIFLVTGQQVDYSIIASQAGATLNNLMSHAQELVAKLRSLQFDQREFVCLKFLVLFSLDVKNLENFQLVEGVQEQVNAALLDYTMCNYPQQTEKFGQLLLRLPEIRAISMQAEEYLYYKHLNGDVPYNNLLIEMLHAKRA
# COUP-TFII inh – NR2F2 (human) inhibition, primary screen. P24468. HEK293T NGFI-A luciferase reporter, luminescence. inhibition, % at 8.6 µM. 0.7% of 370,000 active. AID 686940;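 active = inhibition above a per-plate cutoff, mean inhibition of test wells between control levels plus 3 SD, cut at about 38% in these data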;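 also: cells cotransfected with COUP-TFII expression vector driving the NGFI-A reporter; 0% = median of COUP-TF2 test wells and 100% = reporter-only cells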
# The depositor's hits bear a star; nt = not tested or not shown. Only some compounds are listed: those with a hit (about 1.3% of all), similar ones and a draw of the others.
SMILES,SRC2 inh,Gli-Sufu antag,NCOA1 inh,NCOA3 inh,NR5A2 inv ag,COUP-TFII inh
Cc1csc(NC(=O)C2CC(=O)N(c3ccc(C)c(C)c3)C2)n1 (stereo not drawn),-3.4,27.4,7.6,3.9,-9.0,-1.6
COc1ccc2c(n1)Sc1nc3ccccc3nc1N2,64.7*,2.3,-105.1,-96.2,-147.2,28.7
CN1CCCCC(NC(=O)c2c(F)cccc2F)C1=O (stereo not drawn),17.3,nt,nt,nt,nt,-14.9
CCOC(=O)CC[C@@]1(C(=O)OCC)C[C@@H](CC(=O)N2CCCC2)C(=O)N2CCCC=C21,-31.0,nt,nt,nt,nt,2.1
Cc1ccccc1CN1CCc2c(OCC(=O)N3CCCc4ccccc43)cccc2C1=O,9.1,8.4,7.4,2.3,21.0,7.1
CCc1cc2c(=O)[nH]c(-c3ccccn3)nc2s1,-54.9,58.2*,-101.7,-95.1,-96.0,-36.9
CCCCCCC(=O)N(O)C1CC(=O)N(Cc2ccccc2)C1=O (stereo not drawn),9.0,-0.9,2.0,8.3,11.9,29.3
NS(=O)(=O)c1ccc(Sc2nc3ccccc3s2)c([N+](=O)[O-])c1,38.9,13.8,23.9,61.8*,55.7,16.7
Cc1onc(-c2ccccc2)c1-c1nnc(-c2ccccc2C(F)(F)F)o1,29.7,1.4,6.0,14.8,-16.4,15.2
C#CC(=O)N(c1cccc(OC)c1)C(C(=O)NC1CCCC1)c1cccs1 (stereo not drawn),-15.3,0.4,25.7,59.3,81.3*,-9.1
O=C(Nc1ccc(F)cc1)OCc1cn(Cc2ccccc2Cl)nn1,-14.5,nt,nt,nt,nt,-4.1
c1ccc(-c2nnc(-c3ccccn3)nc2NC2CCCCC2)cc1,13.8,91.0*,50.5,78.2*,67.5,-2.3
Cc1nc2ncccn2c1-c1csc(Nc2ccc(S(N)(=O)=O)cc2)n1,22.0,3.7,16.5,8.4,20.0,-11.5
CCOc1ccc(C2NC(=O)NC(C)=C2C(=O)OCc2ccccc2)cc1 (stereo not drawn),4.8,-16.8,-2.1,3.5,-10.1,4.1
COc1ccc(N2CCN(CCCNC(=O)CCc3cccc(F)c3)CC2)cc1,-6.5,nt,nt,nt,nt,-2.2
C#CC[N+](C)(C)CCCCCCCC,14.7,21.2,8.3,10.7,2.4,5.5
CC(=NNC(=S)Nc1cccc(C)c1)c1ccccn1,32.3,82.0*,72.9*,72.2*,86.0*,33.8
CCOc1c(Br)cc(CNc2ccc3c(c2)OCCO3)cc1OC,39.8,-9.1,34.6,56.4,54.7,-5.8
O=Cc1ccc(O)c2ncccc12,nt,64.2*,12.9,-7.5,10.5,nt
COc1ccc2c(c1)-c1c(ssc1=S)C(C)(C)N2C(=O)CSC1=NCCS1,45.4,11.4,38.6,30.5,9.6,52.4*
O=C(Nc1ccccc1Oc1ccccc1)c1cc([N+](=O)[O-])ccc1Cl,54.6*,0.2,37.5,57.3,26.2,-1.3
CC1(C(=O)NCc2ccccc2)CN(S(C)(=O)=O)CC(=O)N1Cc1ccco1 (stereo not drawn),-34.7,nt,nt,nt,nt,9.7
CC(=NNC(=S)N1CC2CCC(CC2)C1)c1ccncn1,-12.0,85.4*,20.9,22.1,-7.8,-23.4
C[C@H](O)[C@@H]1CN2CCc3c([nH]c4cccc(-c5ccc6c(c5)OCO6)c34)[C@@H]2C[C@@H]1N(C)C(=O)c1ccco1,-23.2,nt,nt,nt,nt,8.2
O=C(N/N=C/c1c(O)ccc2ccccc12)c1[nH]ncc1Br,4.6,66.7*,23.9,67.3*,68.8,-29.3
SMILES,SRC2 inh,Gli-Sufu antag,NCOA1 inh,NCOA3 inh,NR5A2 inv ag,COUP-TFII inh
Cc1c(CN2CCC(C(=O)Nc3ccc(Oc4ccccc4)nc3)CC2)cnn1C,-7.3,12.7,-13.1,8.9,13.2,-0.8
CCN(C(=O)C1CCCN(c2nnc(-n3cccc3)s2)C1)c1ccccc1C (stereo not drawn),34.6,nt,nt,nt,nt,-1.0
NC(=S)NN=Cc1nccc2c(C(F)(F)F)cccc12,24.7,nt,87.2*,91.1*,92.9*,-55.1
CN(C)c1ccc(C=c2c3ccccc3n3c2cc(-c2ccc(Cl)cc2)[n+]3C)cc1,-27.9,83.2*,6.5,68.0*,74.2*,58.7*
Oc1ccccc1N=Nc1ccccc1O,20.8,87.2*,33.6,69.0*,35.8,-58.6
Cc1nc2ccccc2cc1OCc1ccccc1,2.7,26.1,-12.5,-13.2,12.0,23.7
CCCCC(=O)N1CCN(C(=O)c2ccc3nc(C)n(C4CCCC4)c3c2)CC1,-1.7,nt,nt,nt,nt,-2.7
COc1ccc(C(C)=O)cc1CSc1nnc(C)s1,-21.0,1.9,-11.6,-0.7,13.4,-9.1

# Bioassay records as filed in PubChem.
